Compounds with a hit are over-represented: about 19% of the library has one in this group of screens.
TDP1 block = qHTS Assay for Inhibitors of Tyrosyl-DNA Phosphodiesterase (TDP1); recombinant TDP1, AlphaScreen DNA substrate cleavage; 350,000 compounds, 0.28% hits; Tyrosyl-DNA phosphodiesterase 1 (Homo sapiens), Q9NUW8; Potency, µM (series often up to 130 µM), for inactives: at the highest dose activity change, negative = inhibition, actives largely listed as inhibitors; further: potency means the concentration at half of the fitted maximal effect; on the % scale 0 is the no-effect control and ±100 the full control effect; nearly all actives have a fitted effect of over 40% in size
Target sequence (Q9NUW8 whole entry, looked up): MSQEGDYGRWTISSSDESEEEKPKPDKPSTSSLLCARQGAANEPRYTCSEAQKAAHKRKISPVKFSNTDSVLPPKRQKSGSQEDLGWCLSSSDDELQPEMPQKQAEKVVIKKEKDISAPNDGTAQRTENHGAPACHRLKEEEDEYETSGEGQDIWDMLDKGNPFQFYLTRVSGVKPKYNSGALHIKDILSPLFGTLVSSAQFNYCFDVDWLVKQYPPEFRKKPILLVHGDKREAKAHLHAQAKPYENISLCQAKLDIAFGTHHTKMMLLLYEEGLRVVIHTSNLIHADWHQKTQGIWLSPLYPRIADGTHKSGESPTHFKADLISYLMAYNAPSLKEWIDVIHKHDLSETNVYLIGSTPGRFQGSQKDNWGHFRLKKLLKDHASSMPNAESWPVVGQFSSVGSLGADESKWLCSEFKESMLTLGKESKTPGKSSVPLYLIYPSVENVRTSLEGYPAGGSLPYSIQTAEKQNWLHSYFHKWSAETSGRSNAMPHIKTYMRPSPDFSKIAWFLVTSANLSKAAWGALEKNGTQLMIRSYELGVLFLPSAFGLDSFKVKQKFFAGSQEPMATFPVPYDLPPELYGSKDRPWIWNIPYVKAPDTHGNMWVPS
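Signal: AlphaScreen proximity between streptavidin donor and anti-FITC acceptor beads on intact substrate. Reaction: Tdp1 1 nM, substrate 15 nM final, 5 min RT after 15 min compound preincubation.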
HepG2 viability = qHTS for Inhibitors of TGF-b: Cytotox Counterscreen. HepG2 CAGA-GFP viability, ATP luminescence, 18 h. Potency, µM (series often up to 46.1 µM), for inactives: at the highest dose activity change, negative = cytotoxicity, most hits filed as cytotoxic. 410,000 compounds, 0.76% hits. AID 588856, 2011; further: potency means the concentration at half of the fitted maximal effect
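CellTiter-Glo luminescence gave cytotoxicity after 18 hours at 37 degrees C. The cells were HepG2 CAGA-GFP in 1% FBS DMEM, stimulated with 500 pg/mL TGF-beta after compound addition. %Activity was normalised to no-cell wells (complete cell-killing) and DMSO (no toxicity), and curves were fitted and classified.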
TGFb SMAD3 inh = qHTS for Inhibitors of TGF-b | HepG2 CAGA-GFP TGF-b/SMAD3 reporter, GFP fluorescence, 18 h; TGF-beta stimulated, 500 pg/mL final | 410,000 compounds, 1.2% hits | AID 588855, 2011 | Potency, µM (titrated, usually from 46.1 µM), inactives show at the highest dose activity, negative = inhibition, usual class: inhibitors; further: potency means the concentration at half of the fitted maximal effect; on the % scale 0 is the no-effect control and ±100 the full control effect; nearly all actives have a fitted effect of over 65% in size
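GFP signal (ex488/em500-530) from TGF-beta-stimulated HEPG2 CAGA-GFP cells, 500 pg/mL final, 18 h at 37 degrees C in DMEM plus 1% FBS, normalized to unstimulated and DMSO-stimulated controls.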
TDP1 cell CPT = qHTS for Inhibitors of human tyrosyl-DNA phosphodiesterase 1 (TDP1): qHTS in cells in presence of CPT. chicken DT40 Tdp1-/-;hTDP1 cells + 20 nM CPT, ATP luminescence, 48 h. Potency, µM (highest dose often 46.2 µM), for the others: at the highest dose activity change, negative = growth inhibition, usual class: inhibitors. 420,000 compounds, 12% hits; further: potency means the concentration at half of the fitted maximal effect; on the % scale 0 is the no-effect control and ±100 the full control effect; nearly all actives have a fitted effect of over 55% in size
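Cell growth measured by CellTiter-Glo luminescence after a minimum 48 h, 37 C compound exposure with 20 nM CPT in Tdp1-knockout DT40 cells stably expressing hTDP1, seeded 400/well; qHTS titration format.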
IL-1B inflam inh = qHTS for Inhibitors of Inflammasome Signaling: IL-1-beta AlphaLISA Primary Screen; activity change, % at 57.5 µM; 360,000 compounds, 4.7% hits; AID 743279, 2014; THP-1 LPS/ATP IL-1B secretion, AlphaLISA, 16 h; stronger effect = lower value; in the data active means activity change below about -50%; inconclusive means mostly about -30% to -49%; further: on the % scale 0 is the no-effect control and ±100 the full control effect
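THP-1 cells pretreated 1 hr with compounds (up to 57.5 uM final), then stimulated with LPS (250 ng/mL final) plus ATP (1.25 mM final); secreted IL-1B measured by AlphaLISA after 16 hr, decreased signal indicating inhibition.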
DT40 TDP1 no CPT = qHTS for Inhibitors of human tyrosyl-DNA phosphodiesterase 1 (TDP1): qHTS in cells in absence of CPT | 420,000 compounds, 15% hits | DT40 Tdp1-/- hTDP1 cells, no CPT, ATP luminescence, 48 h | Potency, µM (series often up to 46.2 µM), for the others: at the top dose activity change, negative = growth inhibition, most hits filed as inhibitors; further: potency means the concentration at half of the fitted maximal effect; on the % scale 0 is the no-effect control and ±100 the full control effect; nearly all actives have a fitted effect of over 55% in size
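Camptothecin absent (DMSO only). Human TDP1-complemented DT40 knockout cells, 400 cells/well, 37 °C for minimum 48 hr; ATP measured via CellTiter-Glo, 30 min dark incubation, luminescence.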
Active calls of the source: *; i = inactive; u = inconclusive; x = not tested or not shown; [ ] = another dose, or the depositor's remark. Unless noted, the call rests on the fitted dose curve; in most records, active means well fitted curve in the direction sought with a large enough effect; inconclusive means small, poorly fitted or top-dose-only effect, or another doubt; inactive means no such curve, though single readings can be large; an effect the other way counts as inactive or inconclusive.

SMILES	TDP1 block	HepG2 viability	TGFb SMAD3 inh	TDP1 cell CPT	IL-1B inflam inh	DT40 TDP1 no CPT
CC1CCC(C(C)C)[C@H](OC(=O)c2ccccc2)C1 (stereo partly drawn)	-5%[56.1 µM]	x	x	7%	x	17%
CCOC(=O)c1ccc(NC(=O)C2(c3ccccc3)CCCC2)cc1	-2%	-6%	-7%	u	27	u
O=C(Nc1ccc(F)c(Cl)c1)c1cc(C2CCCN(C(=O)C3CC3)C2)on1 (stereo not drawn)	x	-39%	-5%	u	-16	u
COc1ccc(C(C)=O)cc1CC(=O)Nc1ccccc1-c1ccccc1	-10%	-1%	5%	u	21	-14%
CN(C)c1ccc(-c2ccnc3c2CC(C)(C(=O)Nc2cccc(OC(F)(F)F)c2)O3)cc1 (stereo not drawn)	x	-15%	0%	-19%	18	-20%
CCCCNc1c(-c2cccc(OC)c2)nc2nc(C)cc(C)n12	x	x	x	18µM*	22	16µM*
CCc1ccccc1Nc1nn2c(=O)c3ccc(C(=O)NCc4ccccc4Cl)cc3nc2s1	3%	2%	-27%	u	x	9.2µM*
COc1cc(NC(=O)CCn2c(-c3ccccc3)cc(C(C)=O)c2C)cc(OC)c1	9%	-23%	-12%	u	x	13µM*
Cc1ccc(C)c(-n2sc3ccc(F)cc3c2=O)c1	0%	-53%	10µM*	3.3µM*	-106*	3.7µM*
C[C@@H]1CC2=C(C(=O)OC(C)(C)O2)[C@H](c2ccc(Cl)cc2)O1	x	x	x	-24%	29	u
CN1CCN(Cc2ccc(Sc3ccc(Cl)cc3)c([N+](=O)[O-])c2)CC1	11%	-22%	-3%	u	-92*	15µM*
O=c1c2cnn(-c3ccccc3)c2nc(-c2cccs2)n1-c1ccc(Cl)cc1	4%	-25%	4%	0.46µM*	26	0.58µM*
COc1ccc(NC(=O)CSc2nnc(C3CCCCC3)n2-c2ccccc2)cc1	7%	-2%	8%	15µM*	-6	18µM*
COc1ccc(CCN2CC(C(=O)NCc3ccccc3)CCC2=O)cc1 (stereo not drawn)	0%	3%	1%	-19%	-2	11%
COc1ccc(Cn2c(C3CCCCC3)nc3c(c(=O)c4ccccc4n3C)c2=O)cc1	-1%	-17%	12%	u	20	16µM*
Cc1ccc(-c2nc(-c3cc4cc(Cl)ccc4oc3=O)sc2C)cc1	-8%	4%	26%	-11%	x	u
COc1ccc(S(=O)(=O)Nc2ccc(NC(C)=O)cc2)cc1	2%	1%	-1%	-18%	32	u
CC1CCC(N(C)C(=O)CN2C(=O)NC(c3ccccc3)(c3ccccc3)C2=O)CC1 (stereo not drawn)	x	-48%	-11%	23µM*	3	u
O=C(Nc1ccc(N2CCOCC2)c2nonc12)C1CCCC1	6%	-22%	2%	18µM*	-21	26µM*
Cc1ccc(S(=O)(=O)c2cn(C)c3cc(N4CCCCC4)c(F)cc3c2=O)cc1	4%	-9%	-24%	u	x	u
CCOC(=O)c1cnc(-c2ccccc2)nc1Oc1ccc(OC)cc1	0%	11%	-2%	-1%	6	17%
CC1=C(C(=O)Nc2ccc(Br)cc2)C(c2ccco2)NC(=O)N1 (stereo not drawn)	4%	0%	1%	23µM*	11	u
O=C(CSc1ccc2nnc(CCNC(=O)c3ccc(F)cc3)n2n1)NCC1CCCO1 (stereo not drawn)	2%	48%	u	8%	i	9%
COc1cc2c(cc1OC)C(COc1ccc(F)cc1)N(C(C)=O)CC2 (stereo not drawn)	x	-2%	-4%	-15%	-10	0%
COc1cccc(CN2CCCC(C(=O)c3ccc4c(c3)OCO4)C2)c1O (stereo not drawn)	0%	-30%	-25%	-14%	-24	0%
SMILES	TDP1 block	HepG2 viability	TGFb SMAD3 inh	TDP1 cell CPT	IL-1B inflam inh	DT40 TDP1 no CPT
CCN1CCC(O)(/C=C/c2ccc(C(C)C)cc2)C(C(=O)/C=C/c2ccc(C(C)C)cc2)C1 (stereo not drawn)	x	13µM*	8.9µM*	15µM*	-117*	23µM*
CCOc1cc(/C=C(\C#N)C(=O)Nc2cccc(C(=O)O)c2)ccc1OCc1ccccc1Cl	79µM*	-2%	17%	u	-3	u
Cc1nnc(C)c2c(C)n(-c3ccc(Br)cc3)c(C)c12	8%	x	x	x	x	x
Cn1c(=O)c2cc(NC(=O)CCc3ccccc3)ccc2n1-c1ccccc1F	x	-5%	u	12µM*	40	13µM*
CCCCCC(=O)N1C[C@H](n2cc(-c3ccc(F)cc3)nn2)[C@@H](O)C[C@@H]1c1ccc(Cl)cc1	x	-107%	u	u	u	26µM*
COc1cc2nc(N3CCCN(C)CC3)nc(NC3CCOCC3)c2cc1OC	x	x	x	11µM*	x	7.1µM*
CCC1=Nc2cc(C(=O)NCCc3ccc(OC)c(OC)c3)ccc2Sc2ccccc21	8%	-20%	u	16µM*	x	23µM*
CCC(=O)N1Cc2cc(C(=O)Nc3nccs3)nc(-c3cccc(-c4ccccc4OC)c3)c2[C@H]1CCO	x	x	x	u	u	16µM*
CN1C(=O)C(O)(CC(=O)/C=C/c2ccco2)c2ccccc21 (stereo not drawn)	0%	-1%	-5%	4%	-4	-16%
COc1nnc(-c2ccc(N3CCCCC3)c(NC(=O)c3ccc(C)cc3)c2)c2ccccc12	-3%	-5%	-14%	-29%	x	-14%
O=C(C1CCCCC1)N1CCOc2ccc(CN3CCN(Cc4ccccn4)CC3)cc2C1	x	x	x	0%[9.04 µM]	x	-9%
Cc1nn(Cc2c(Cl)cccc2Cl)c(C)c1NC(=O)c1cnn2c(C(F)F)cc(-c3ccccc3)nc12	2%	0%	-4%	21µM*	13	u
CCC1=Nc2cc(C(=O)O)ccc2Sc2ccccc21	0%	-2%	-9%	0%	19	-9%
